Screening results (PubChem)
Only some compounds are listed: those with a hit (about 2.6% of all), similar ones and a draw of the others.
Cruzain noTriton: blocks cruzain activity in detergent-free assay; P25779; purified cruzain, Z-FR-AMC fluorescence, no detergent; Potency, µM, most hits filed as inhibitors; actives 2.3% (n = 200,000); AID 1476; further: nearly all actives have a fitted effect of over 40% in size
Target sequence (P25779 123-467 limits assumed): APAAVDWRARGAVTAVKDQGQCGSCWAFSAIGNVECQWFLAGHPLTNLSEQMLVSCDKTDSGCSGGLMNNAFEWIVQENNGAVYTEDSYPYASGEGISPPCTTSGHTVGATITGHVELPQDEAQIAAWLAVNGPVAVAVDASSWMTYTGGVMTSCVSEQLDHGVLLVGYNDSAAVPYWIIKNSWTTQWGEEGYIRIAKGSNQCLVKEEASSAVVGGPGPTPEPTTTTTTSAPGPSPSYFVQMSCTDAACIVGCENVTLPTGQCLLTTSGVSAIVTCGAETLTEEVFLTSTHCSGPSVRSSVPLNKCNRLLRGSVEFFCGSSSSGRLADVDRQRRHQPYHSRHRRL
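Detergent-free condition (0.00005% Triton X-100) in acetate buffer pH 5.5 with DTT. 1.5 nM enzyme and compound were pre-mixed 15 min, then 2 uM Z-FR-AMC substrate added; reaction progress from fluorescence change between first and third reads (60 s).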
Cruzain inh Det: inhibitors of Trypanosoma cruzi cruzain with detergent; P25779; purified cruzain, Z-FR-AMC fluorescence, 0.01% Triton; Potency, µM, hits mostly inhibitors; actives 0.43% (n = 200,000); AID 1478; further: nearly all actives have a fitted effect of over 40% in size
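Cysteine protease activity tested under reducing, mildly acidic conditions (100 mM sodium acetate pH 5.5, 5 mM DTT) plus 0.01% Triton X-100. Cruzain 1.5 nM; substrate Z-FR-AMC 2 uM; 15 min compound preincubation at room temperature.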
Hits are given with their value; - = inactive; ? = inconclusive. The call rests on the fitted dose curve; in most records, active means well fitted curve in the direction sought with a large enough effect; inconclusive means small, poorly fitted or top-dose-only effect, or another doubt; inactive means no such curve, though single readings can be large; an effect the other way counts as inactive or inconclusive.

SMILES | Cruzain noTriton | Cruzain inh Det
COc1ccc2c(=O)c3c(=O)n(Cc4ccco4)c(-c4ccc(C)cc4)nc3oc2c1 | - | -
COc1ccc(CNC(=O)c2cc(Nc3ccc(C)cc3C)nc3ccccc23)cc1 | - | -
COc1cc([N+](=O)[O-])ccc1NC(=O)CC1SC(=Nc2ccc(F)cc2)N(CCC2=CCCCC2)C1=O (stereo not drawn) | 10µM | -
COc1cccc(-n2c(SCC(=O)Nc3ccc4c(c3)OCO4)nc3c([nH]c4ccccc43)c2=O)c1 | 16µM | -
Cc1ccc(NC(=O)/C(=C\c2ccc([N+](=O)[O-])cc2)NC(=O)c2ccccc2)cc1 | - | -
Fc1ccc(N2CCN(c3ncnc4onc(-c5ccc(Cl)cc5)c34)CC2)cc1 | - | -
CCCCc1ccc(C2C(C#N)=C(N)SC(N)=C2C#N)s1 | 31.6µM | ?
Cc1cc(C)c(/C=C/c2onc(C)c2S(=O)(=O)N2CCC(C(=O)NCCc3ccccc3)CC2)c(C)c1 | - | -
COc1cc(/C=N/NC(=O)COc2c(C)cc([N+](=O)[O-])cc2C)ccc1OC(=O)c1ccccc1 | 25µM | -
COc1cc(-c2nn3c(-c4ccccc4)nnc3s2)cc(OC)c1OC | ? | -
CCN(CC)S(=O)(=O)c1ccc(N2CCCCC2)c(NC(=O)/C(C#N)=C/c2ccc(OC)cc2)c1 | 10µM | -
CCOc1cccc(CC(=O)N2CCc3c([nH]c4ccccc34)C2c2ccc(Cl)cc2)c1OCC (stereo not drawn) | 20µM | -
COc1ccc(N(Cc2cccs2)C(=O)c2ccco2)cc1 | - | -
Nc1c(-c2nc(-c3ccc4c(c3)OCO4)cs2)c2ccccn2c1C(=O)c1ccc(Cl)cc1 | ? | -
O=C1N/C(=C/c2ccc(Br)cc2)C(O)=C1C=NCc1ccccc1 | 20µM | -
CCC(=O)N1c2ccccc2CC1C(=O)NCc1cccc(C)c1 (stereo not drawn) | - | -
COc1ccccc1CNC(=O)CC(c1ccc(OC)c(OC)c1)N1Cc2ccccc2C1=O (stereo not drawn) | - | -
COc1cc(Cl)c(C)cc1NS(=O)(=O)c1c(C)nc2sccn2c1=O | - | -
CCOc1ccc(-c2nnc(SCC(=O)Nc3ccc(C)cc3Cl)o2)cc1 | ? | 28.2µM
CCN(CC)c1ncnc2c1cnn2-c1cc(Cl)ccc1C | - | -
CCC(=O)OCC(=O)[C@@]1(OC(=O)CC)[C@@H](C)C[C@@H]2[C@H]3CCC4=CC(=O)C=C[C@]4(C)[C@@]3(F)[C@@H](O)C[C@@]21C | ? | -
Cc1c(Cl)cccc1NC(=O)c1cc2nc(-c3ccc4c(c3)OCO4)cc(C(F)(F)F)n2n1 | - | -
Cc1cc(C)n2nc(CNC(=O)c3cccc(N(C)C)c3)nc2n1 | - | -
O=C(Nc1ccc(NC(=O)c2cc3ccccc3o2)cc1)c1ccccc1 | 3.16µM | -
CCCCN(CC)C(=O)Cn1c(=O)n(-c2ccc(OCC)cc2)c(=O)c2c3c(sc21)CCC3 | - | -
SMILES | Cruzain noTriton | Cruzain inh Det
Cc1cccc(OCC(=O)Nc2ccc(N3CCCC3)cc2)c1C | 3.16µM | ?
Cc1cc2oc(=O)cc(-c3ccccc3)c2c(C)c1-c1ccc(C(F)(F)F)cc1 | ? | -
CC(=O)N[C@@H](CC(=O)O)C(=O)N[C@@H](CCC(=O)O)C(=O)O | - | -
CN(CC[C@@H](Oc1ccc(-c2ccccc2)cc1)c1ccc(F)cc1)CC(=O)O | ? | -
COc1ccc(OC)c(C2=NNC(=NCc3ccc4c(c3)OCO4)SC2)c1 | 13µM | -
CCNC(=S)N/N=C/c1cn(Cc2ccccc2F)c2ccccc12 | ? | -
CC1=C(C(=O)Nc2ccccc2)C(c2ccco2)C(C#N)=C(SCC(=O)Nc2cccc(C)c2C)N1 (stereo not drawn) | ? | -
NC(=O)CN1CCN(c2nc(-c3ccc(F)cc3)cs2)CC1 | - | -
CC(/C=N/NC(=O)c1cc(-c2ccccc2)nc2ccccc12)=C\c1ccco1 | ? | -
COc1cccc(NC(=O)CSc2nnc3scc(-c4ccc(Cl)cc4)n23)c1 | - | -
CCOC(=O)c1c(-c2ccccc2)oc2ccc(N(C(C)=O)S(=O)(=O)c3cc(C)ccc3C)cc12 | - | -
CNC(=O)c1[nH]cnc1C(=O)Nc1ccccc1C | - | -
Cc1ccccc1Oc1ncnc2oc(-c3ccccc3)cc12 | - | -
CC1(C)OCC(CSC2=C(SCC3COC(C)(C)O3)C(=O)c3ncccc3C2=O)O1 (stereo not drawn) | ? | 15.8µM
Cc1sc(NC(=S)NC(=O)c2cccs2)nc1-c1ccc(C(C)C)cc1 | 10µM | -
COc1cccc(CSc2nc3sc(C)c(C)c3c(=O)n2Cc2ccco2)c1 | 25µM | -
CCOc1ccc(NC(=O)c2ccc3c(c2)c(C)c(C)n3Cc2ccc(F)cc2)cc1 | 25µM | -
O=C(Nc1ncc(Cc2cccc(Cl)c2Cl)s1)c1ccc([N+](=O)[O-])cc1 | - | -
Cc1cc(/C=C2/NC(=O)N(Cc3ccccc3F)C2=O)c(C)n1-c1ccccn1 | ? | -
O=C(c1cc(C(F)(F)F)cc(C(F)(F)F)c1)N1CCC2(CC1)CN(c1ccccn1)C2 | - | -
Cc1nn(-c2ccccc2)c2sc(C(=O)Nc3cccc(Br)c3)cc12 | 20µM | -
O=C(Cc1ccccc1)Nc1cccc(N2CCCC2)c1 | 25µM | -
